Screening results: PubChem, several laboratories
Most compounds without a hit are left out; they make up all but 3.5% or so of the library.
Platelet DG rel – platelet dense granule release activity; human platelet-rich plasma, SFLLRN dense granule ATP release, luminescence; inhibition, %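 (compounds screened at 7.5 µM in platelet-rich plasma)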; 0.22% of 300,000 active;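 active = mean replicate score, as percent of positive control, at or above 50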
PPC-1+TRAIL kill – PPC-1 cancer cell killing with TRAIL present; 0.41% of 220,000 active; PPC-1 cells + TRAIL, ATPLite viability luminescence; cell killing (% activity), % at 4 µM or 5 µM; AID 1443;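 active = cell killing above 50% in the first pass at 4 µM, then a duplicate retest at 5 µM averaging 50% or more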;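 also: plate controls were cells with TRAIL plus DMSO for no effect and medium-only wells lacking cells for full effect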
TROY signal inh – blocks TROY-dependent signaling in reporter cells; Q293 LMP1-TROYcd NF-kB luciferase reporter, 4 h; inhibition, % at 10 µM; 0.98% of 360,000 active; AID 1347056;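 active = compounds whose plate-normalised and pattern-corrected inhibition of the luciferase reporter signal at the single screening dose is 50% or more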
C8 TRAIL sens – caspase-8 TRAIL sensitization | inhibition (viability loss, TRAIL sensitization), % at 10 µM | NB7+C8 cells + TRAIL, ATPlite viability luminescence | 1% of 360,000 active;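 active = compounds causing at least 50% loss of cell viability in the single-dose screen, relative to plate controls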
TWEAK-Fn14 inh – TWEAK-Fn14 signaling inhibition; TWEAK-stimulated Fn14 reporter cells, luciferase luminescence, 8 h; inhibition, % at 10 µM; 2% of 360,000 active; in the data active = inhibition above about 50%
HSP90 refold inh – blocks HSP90-mediated luciferase refolding in reticulocyte lysate | inhibition, % at 5.6 µM | 0.91% of 290,000 active | Rabbit reticulocyte lysate, luciferase refolding luminescence, 3 h | AID 1789;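 active = inhibition above the screen-wide mean plus 3 SD, computed separately per campaign, cut at about 16% in these data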;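 also: 0% = DMSO wells and 100% = 60 µM geldanamycin wells; inhibitors lower the luminescence because luciferase stays unfolded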
Starred values were filed as active, the others as inactive; x = no result given.

SMILES	Platelet DG rel	PPC-1+TRAIL kill	TROY signal inh	C8 TRAIL sens	TWEAK-Fn14 inh	HSP90 refold inh
NC(=O)c1ccsc1NC(=O)c1ccc(S(=O)(=O)N2CCCc3ccccc32)cc1	6	10	61*	42	92*	0
N/C(CSc1ncccc1C(F)(F)F)=N\O	x	26	-4	-20	-9	0
COc1ccc(S(=O)(=O)NCC(c2cccnc2)N2CCN(C)CC2)cc1C (centres undefined)	74*	6	1	-8	-2	1
Cc1ccccc1-n1c(C)nnc1SC(C)C(=O)NCC1CCCO1 (centres undefined)	x	x	5	-3	12	x
CCN(C(=O)c1ccc(S(=O)(=O)N2CCCC2)cc1)C1CCS(=O)(=O)C1 (centres undefined)	1	x	-14	-10	-6	x
C/C(=N\Nc1ncc(Cl)cc1Cl)c1ccc(N2CCOCC2)cc1	-3	14	55*	-1	62*	9
CCOc1ccc(Cl)cc1-c1cc(C(=O)NCCc2ccncc2)[nH]n1	x	x	-8	1	-20	x
CC(C)Nc1ccc(Nc2ccnc3cc4ccccc4cc23)cc1	3	21	48	92*	-11	-1
COc1ccccc1C(=O)NCC(=O)NCCCN1CCOCC1	x	x	1	-15	-19	x
COc1cc(SC#N)ccc1N=Cc1c(C)[nH]n(-c2ccc(Cl)cc2)c1=O	12	25	-26	68*	-42	9
O=C(Nc1ccc2c(c1)OCO2)c1ccc2c(c1)OCO2	46	48	-25	71*	42	7
CC1CCC2(CC1)NC(=O)N(CC(=O)Nc1ccc3c(c1)OCCO3)C2=O (centres undefined)	-6	22	-52	2	-7	1
CN(C)c1ccc(N/C(N)=N/c2nc(C(F)(F)F)cc(C(F)(F)F)n2)cc1	-9	15	-34	2	-33	-2
Cc1ccc(-c2nc3ccccc3[nH]2)cc1NC(=O)c1ccc2c(c1)OCO2	-2	18	-6	-33	1	3
CCOC(=O)Cc1csc(NC(=O)c2cc3c(s2)CCCC3)n1	6	48	-24	54*	-6	9
O=C1NC[C@@H](CCCCN2C[C@H](Cc3ccccc3)N(CCc3ccccc3)C(=O)C2=O)N(CCc2ccccc2)C1=O	x	x	-2	9	23	x
COc1ccc(-n2c(C)c(C(C)=O)c3cc(O)ccc32)cc1	-10	-8	49	-6	59*	-2
CSCCC(NC(=O)COc1ccccc1)C(=O)N1CCCC(C(F)(F)F)C1 (centres undefined)	21	x	8	-15	-2	x
O=[N+]([O-])c1cc(S(=O)(=O)N2CCCCCC2)ccc1F	x	31	9	75*	-1	3
CCOC(=O)Cc1ccc2sc(-c3ccccc3)nc2c1	55*	-5	-1	39	19	1
O=c1c2cnn(-c3ccccc3)c2nc(-c2ccco2)n1-c1ccccc1	-6	15	16	16	55*	4
O=c1oc2ccccc2cc1-c1nc2c(s1)CCCC2	4	24	66*	63*	84*	12
Cc1ccc(Nc2nc(CSc3nnc(-c4ccccc4)n3C)cs2)cc1	-3	45	50	50*	10	0
COc1cc2ccccc2nn1	-16	-11	-23	-5	-6	3
Cc1nc(S/C(=C\c2ccc(-c3ccc(C(=O)O)c(Cl)c3)o2)C(=O)O)n[nH]1	1	-4	-13	-1	-6	-3
SMILES	Platelet DG rel	PPC-1+TRAIL kill	TROY signal inh	C8 TRAIL sens	TWEAK-Fn14 inh	HSP90 refold inh
COc1ccc(N2CCN(C(=O)C(=O)c3ccc(F)cc3)CC2)cc1	x	x	x	-13	x	x
CCCc1ccc(C2C3=C(CC(C)(C)CC3=O)NC3=C2C(=O)c2ccccc23)cc1 (centres undefined)	3	23	22	9	55*	1
Cc1ccc(-n2ncc3c(N4CCCC(C)C4)ncnc32)c(C)c1 (centres undefined)	-15	21	13	28	-2	x
Cc1c(Cl)cccc1NC(=S)NCCc1ccc(F)cc1	1	x	-2	10	71*	3
COc1cccc(/C=N/n2c(C3CCCCC3)n[nH]c2=S)c1O	11	x	12	-10	60*	1
CC1(C(=O)NS(=O)(=O)c2ccccc2Cl)CCN1C(=O)C1(c2ccc(Cl)cc2)CC1 (centres undefined)	x	x	-4	-18	1	x
Clc1ccc(-n2ncc3c(NCC4CCCO4)ncnc32)cc1 (centres undefined)	-15	22	37	36	60*	-1
COc1ccc(C(=O)Nc2nc3cc4c(cc3s2)OCO4)c(OC)c1	-10	34	-38	51*	-31	-2
O=C(CCN1C(=O)/C(=C/c2ccccc2Cl)SC1=S)Nc1ccccc1C(=O)O	0	x	46	-8	10	0
CC(C)(C)CN1CCN(CC#Cc2ccccc2)CC1CCO (centres undefined)	-13	x	-22	6	17	3
COc1ccccc1NC(CC(=O)c1ccccc1)C(=O)OCC(=O)c1ccc(F)cc1 (centres undefined)	19	-5	43	68*	24	7
O=S(=O)(c1ccc(SCc2ccc(Br)cc2)nc1)N1CCCCC1	x	x	-20	25	-9	x
C=CC[C@@H](CC(=O)N(CCO)Cc1ccccc1)C(=O)N[C@H](COC(=O)[C@@H](CC=C)Cc1ccc(F)cc1)Cc1c[nH]c2ccccc12	x	x	36	23	51*	x
Cc1nc2sccn2c(=O)c1S(=O)(=O)NC(C)c1ccccc1 (centres undefined)	63*	x	2	11	-2	-3
C=CC[C@H](CC(=O)N(CCO)Cc1ccccc1)C(=O)NCCOC(=O)[C@@H](CC=C)CC(=O)OC(C)(C)C	x	x	-12	5	4	x
O=C(Nc1ccc(Br)cc1)C1CCN(C(=O)c2ccco2)CC1	1	x	-14	-7	55*	-2
CCOC(CNC(=O)c1[nH]c(C(F)(F)F)nc1-c1ccccc1)OCC	x	x	12	6	14	x
O=C(c1ccc(CS(=O)Cc2ccc(Cl)cc2)o1)N1CCN(C2CCCCC2)CC1 (centres undefined)	x	x	0	4	10	x
O=C(O)c1ccc(OCCCCCCOC2CCCCO2)cc1 (centres undefined)	5	x	-5	-2	-22	-2
COc1ccc(CCNc2cc(N3CCN(C(=O)c4ccccc4F)CC3)ccc2[N+](=O)[O-])cc1OC	18	21	35	52*	93*	-4
O=C(Nc1cccc(Cl)c1)C1C2CCC3C(CCC21)C3(Cl)Cl (centres undefined)	-3	8	44	10	62*	-1
Cc1ccc(CS(=O)(=O)c2ncc(Cl)c(C(=O)Nc3nnc(C(C)C)s3)n2)cc1	-14	x	60*	83*	100*	3
COc1ccc(NC(=O)CS(=O)(=O)c2cccc(Cl)c2)cc1	-13	x	-8	-15	-19	-2
CN(Cc1ccc(Cl)c(Cl)c1)C(=O)C1CC(=O)N(c2ccc3c(c2)OCCO3)C1 (centres undefined)	x	x	5	-20	-9	x
CCc1nc(Nc2ccc3c(c2)OCO3)c2oc3ccccc3c2n1	0	11	31	15	50*	-3
